Experimental findings from PubChem BioAssay (NCATS) are described below.

Where “and” joins values, the source holds several entries; their conditions need not be identical. Equal values may be shown once. Inconclusive results are not listed. Unmarked numbers belong to inactive results. Calls of active or inactive are those of the source. Calls come from the whole dose curve; as a rule, active = well fitted activation curve with a large enough effect; inconclusive = small, poorly fitted or top-dose-only effect; inactive = flat fitted curve, though single readings scatter.
Potency is the fitted concentration of half-maximal effect.

The nature of the assay: qHTS assay for environmental chemicals that activate the Aryl hydrocarbon Receptor (AhR) signaling pathway (AID 651777). For activation: % of control where 0% means no effect. Note: nearly all actives have a fitted effect of over 15% in size. As to conditions: 1A2-DRE human hepatoma cells, luciferase, 24 h; activation: hits give high values. In a few lines: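 Concentration–response screening used 1,200 1A2-DRE cells per well, 24 hr compound exposure (37 C, 5% CO2), and One-Glo luminescence as the AhR-driven CYP1A2 reporter signal.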
On the technique in general: qHTS replaces the single test concentration by a dilution series.
With `Oc1cccc(Cl)c1Cl`, the activation was 0.0475%.

`CCC/C=N/O`: the activation is -0.464%.

Regarding `Nc1cccc2ccccc12`, the Potency is 44.7 µM (active). Regarding `Cc1cnc[nH]1`, the activation was 1.06%. Still for that read-out and setting: next, `CN(C)N=O`: 0.336%; `COc1c(C(C)(C)C)cc([N+](=O)[O-])c(C)c1[N+](=O)[O-]`: 0.103%; `ClCCOCOCCCl`: 0.193%.

Consider `CC12CC1(C)C(=O)N(c1cc(Cl)cc(Cl)c1)C2=O` (stereo not given), for which the activation is -0.0704% and 1.05%. On the same count and under the same terms, in the case of `CC(C)(Cl)[N+](=O)[O-]` it was -0.364%; in that of `Cl/C=C/Cl`, 0.896%. Consider `O=C(O)c1cccc(Cl)c1`, for which the activation is 0.728%. Same read-out and setting: in the case of `C1CC2OC2CC1C1CO1` (stereo not given) it was 1.2% and -1.91%. Still for that read-out and setting: next, `Brc1cccc(-c2ccccc2)c1`: -0.116%; `Oc1c(Cl)cccc1Cl`: 0.939%; `ClCCOCCCl`: -0.172%.

Regarding `CCNCC`, the activation was -0.962%. On to `CC(C)C#N`, for which the activation was 0.256%. For `Cl/C=C\Cl`, the activation is 0.819%. The same measure, in the same setting: next, `c1ccc2c(c1)CCNC2`: -1.3%; `O=[N+]([O-])c1ccc(Cl)c(Cl)c1Cl`: -1.85%. Regarding `N#CCCC#N`, the activation is 0.758%. Still for that read-out and setting: next, `Cc1ccccc1[N+](=O)[O-]`: -1.35%; `OCCBr`: -0.283%; `C=CC(=O)OCCN(C)C`: 0.563%. On the same count and under the same terms, in the case of `CC(C)(C)C(O)(CCc1ccc(Cl)cc1)Cn1cncn1` (stereo not given) it was 0.583% and 1.83%.
